Experimental findings from the supplement of paper PMC9588786 are described below.

Structures are written as SMILES. ± gives the standard deviation of the averaged measurements.
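Note: viability read as CCK-8 absorbance at 450 nm in cells co-exposed to the GPX4 inhibitor RSL3, relative to a 0.01% DMSO vehicle control.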

This assay relates to HT-1080. Kind of assay: relative cell viability with RSL3 co-treatment (fraction of control); higher = stronger protection from RSL3-induced ferroptosis (higher viability). The conditions noted are these: 10 µM.
Regarding `COc1cc(N2CCC(N)CC2)ccc1Nc1ncc(Cl)c(-c2c[nH]c3ccccc23)n1`, the relative cell viability stood at 0.24 ± 0.062.

As for `COc1cc2c(Oc3ccc(NC(=O)C4(C(=O)Nc5ccc(F)cc5)CC4)cc3F)ccnc2cc1OCCCN1CCOCC1`, the relative cell viability came to 0.287 ± 0.064.

As to `CNC(=O)c1cc(Oc2ccc(NC(=O)Nc3cc(C(C)(C)C)nn3-c3ccc4ncccc4c3)c(F)c2)ccn1` [Rebastinib (DCC-2036)], the relative cell viability came to 0.3 ± 0.085.

Take `CCN1/C(=C/C(C)=O)Sc2ccc(OC)cc21`: the relative cell viability turned out to be 0.76 ± 0.1.

On to `CC(C)(C)c1cc(/C=C(\C#N)C(N)=S)cc(C(C)(C)C)c1O` [Tyrphostin AG 879], for which the relative cell viability was found to be 0.69 ± 0.017.

Consider `CN(C)S(=O)(=O)c1ccc2c(c1)/C(=C/c1cc3c([nH]1)CCCC3)C(=O)N2`, for which the relative cell viability amounted to 0.727 ± 0.081.

`O=C(c1cccc(Cl)c1F)N1CCN(Cc2cccc(Nc3nccs3)n2)CC1`: the relative cell viability came to 0.573 ± 0.049.

As to `Nc1cc(C(F)(F)F)c(-c2cc(N3CCOCC3)nc(N3CCOCC3)n2)cn1` [Buparlisib (BKM120, NVP-BKM120)], the relative cell viability amounted to 0.643 ± 0.031.

Take `FC(F)c1nc2ccccc2n1-c1nc(N2CCOCC2)nc(N2CCOCC2)n1`: the relative cell viability turned out to be 0.723 ± 0.14.

For the molecule `Cc1ccc(NC(=O)c2ccc(CN3CCN(C)CC3)cc2)cc1Nc1nc(-c2cccnc2)cs1` [Masitinib (AB1010)], the relative cell viability was 0.67 ± 0.12.

For `CCCS(=O)(=O)Nc1ccc(F)c(C(=O)c2c[nH]c3ncc(Cl)cc23)c1F`, the relative cell viability amounted to 0.64 ± 0.036.

In the case of `CNC(=O)c1cc(COc2nnc(Nc3ccc(Cl)cc3)c3ccoc23)ccn1` [Telatinib], the relative cell viability is 0.623 ± 0.057.

As for `CN1CCN(c2ccc(C(=O)Nc3n[nH]c4ccc(Cc5cc(F)cc(F)c5)cc34)c(NC3CCOCC3)c2)CC1` [Entrectinib (RXDX-101)], the relative cell viability worked out at 0.537 ± 0.045.
